Some test systems named below: HCT-15 colon; HT29 colon; SNB-75 CNS; SNB-19 CNS; U251 CNS; PC-3 prostate; SK-MEL-5 melanoma; UACC-62 melanoma; LOX IMVI melanoma; SK-MEL-28 melanoma.
Test in all cases: NCI-60 one-dose screen, 48 h (100 = growth as untreated, 0 = no growth, -100 = all killed)
Holding throughout (details): 10 µM unless noted

About 83,000 compounds went through this panel and 20% of them were active in at least one assay; those are over-represented in the sample as a whole.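 A percent growth of 40 corresponds to 60% growth inhibition; 0 means no net growth; -100 means all cells died. Active threshold: below 10.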 A number with no mark means an inactive call. Active and inactive are the calls of the source.

13 molecules from PubChem BioAssay (NCI) can be followed below.

Consider `O=P(O)(O)OCC1OC(n2cnc3c(NCc4ccccc4)ncnc32)C(O)C1O` (stereo not given), for which the growth was 9.47% (active) in the assay with HCT-15 colon; 23.3% with HT29 colon; 49.9% in the assay on SNB-75 CNS; 40.8% in the assay on SNB-19 CNS; 47.3% with U251 CNS; 19.2% in the assay with PC-3 prostate. Also, the growth with SK-MEL-5 melanoma is 84.1%; with UACC-62 melanoma it was 38.4%; with LOX IMVI melanoma, -8.76% (active); in the assay on SK-MEL-28 melanoma, 127%.

On to `O=c1oc2c(cnc3ccccc32)cc1-c1cccs1`, for which the growth was 112% in the assay on HCT-15 colon; 111% with HT29 colon; 92% in the assay on SNB-75 CNS; 101% in the assay on SNB-19 CNS; 99.4% in the assay with U251 CNS; 97.3% in the assay on PC-3 prostate. Further, the growth is 101% in the assay with SK-MEL-5 melanoma, 101% in the assay on UACC-62 melanoma, 106% in the assay on LOX IMVI melanoma and 115% in the assay with SK-MEL-28 melanoma.

For the molecule `CN1CCN(Cc2cc(NC(=O)c3cccc(C#Cc4cccc5[nH]nc(N)c45)c3)cc(C(F)(F)F)c2)CC1`, the growth with HCT-15 colon is 10.8%; in the assay on HT29 colon it was -15.8% (active); in the assay on SNB-75 CNS it was 22.9%; with SNB-19 CNS, 52.1%; in the assay with U251 CNS it was 22.2%; in the assay on PC-3 prostate, 27.4%. The growth in the assay with SK-MEL-5 melanoma is -5.74% (active); in the assay with UACC-62 melanoma, 12.1%; with LOX IMVI melanoma, -90.1% (active); with SK-MEL-28 melanoma, -60.5% (active).

In the case of `CC(C)C[C@@H](C(=O)N[C@H](C(=O)OC1CCCC1)c1ccccc1)[C@H](O)C(=O)NO`, the growth in the assay on HCT-15 colon was 58.4%; in the assay with HT29 colon it was 58%; with SNB-75 CNS, 101%; in the assay on SNB-19 CNS, 76.2%; in the assay on U251 CNS, 45.7%; with PC-3 prostate, 49.6%. In addition, the growth was 59.8% in the assay with SK-MEL-5 melanoma, 68.8% with UACC-62 melanoma, 54.2% with LOX IMVI melanoma and 63.2% in the assay on SK-MEL-28 melanoma.

Take `Brc1ccc(-c2cnc3nonc3n2)cc1`: the growth in the assay with HCT-15 colon was 54.8%; in the assay with HT29 colon, 70.2%; in the assay on SNB-75 CNS it was 96%; in the assay with SNB-19 CNS, 88.2%; in the assay with U251 CNS, 92.5%; in the assay with PC-3 prostate, 57.1%. Besides, the growth in the assay with SK-MEL-5 melanoma was 48.5%; with UACC-62 melanoma, 51.7%; in the assay with LOX IMVI melanoma, 38%; in the assay with SK-MEL-28 melanoma, 104%.

Consider `Cn1cc(-c2csc(-c3cn(C)c4ccc(Br)cc34)n2)c2cnccc21`, for which the growth was -78.6% (active) in the assay with HCT-15 colon; -76.2% (active) in the assay on HT29 colon; -93.6% (active) in the assay on SNB-75 CNS; -86.9% (active) in the assay with SNB-19 CNS; -80.4% (active) with U251 CNS; -74.9% (active) in the assay with PC-3 prostate. Moreover, the growth in the assay with SK-MEL-5 melanoma is -55.7% (active); in the assay with UACC-62 melanoma, -78% (active); in the assay with LOX IMVI melanoma, -92.1% (active); in the assay with SK-MEL-28 melanoma it was -96% (active).

For the molecule `Cc1cc(C)c(-c2c(O)c(Br)c(-c3c(C)cc(C)c(Br)c3C)c(O)c2Br)c(C)c1Br`, the growth with HCT-15 colon was 10.2%; in the assay with HT29 colon, 2.43% (active); in the assay on SNB-75 CNS, 33.4%; in the assay with SNB-19 CNS it was 47.5%; in the assay with U251 CNS, 19.8%; with PC-3 prostate, 27.7%. For the same molecule, the growth in the assay on SK-MEL-5 melanoma is 1.69% (active); in the assay with UACC-62 melanoma it was 14.8%; in the assay with LOX IMVI melanoma, -26% (active); in the assay with SK-MEL-28 melanoma, 49.1%.

In the case of `Cn1cc(-c2nonc2-c2c[nH]c3ccc(F)cc23)c2cc(Br)ccc21`, the growth in the assay on HCT-15 colon is 30.4%; with HT29 colon it was 20.9%; in the assay with SNB-75 CNS, 45.5%; in the assay on SNB-19 CNS it was 58%; with U251 CNS it was 41.4%; in the assay on PC-3 prostate, 44.2%. Besides, the growth in the assay with SK-MEL-5 melanoma was 76.6%; with UACC-62 melanoma, 52.9%; in the assay with LOX IMVI melanoma, 9.44% (active); in the assay on SK-MEL-28 melanoma it was 73.2%.

Turning to `C#CC#CC#CC#CC#CC#CC#CC#CC[C@H]1OC[C@H](COC(=O)O[C@@H](C(=O)O[C@H]2C[C@@]3(O)[C@@H](OC(=O)c4ccccc4)[C@@H]4[C@]5(OC(C)=O)CO[C@@H]5C[C@H](O)[C@@]4(C)C(=O)[C@H](OC(C)=O)C(=C2C)C3(C)C)[C@@H](NC(=O)c2ccccc2)c2ccccc2)O1`, the growth is 99.5% in the assay with HCT-15 colon; 8.74% (active) in the assay with HT29 colon; 37.6% in the assay on SNB-75 CNS; 50.3% with SNB-19 CNS; 37.8% with U251 CNS; 32.7% in the assay with PC-3 prostate. Moreover, the growth in the assay on SK-MEL-5 melanoma is 60.5%; in the assay on UACC-62 melanoma, 46.2%; in the assay with LOX IMVI melanoma, 39.7%; in the assay with SK-MEL-28 melanoma it was 52.1%.

For the molecule `C[N+](C)(C/C=C/c1ccccc1)Cc1ccccc1`, the growth with HCT-15 colon is 97.8%; in the assay with HT29 colon it was 91.9%; in the assay on SNB-75 CNS, 87.5%; with SNB-19 CNS, 104%; in the assay with U251 CNS it was 102%; with PC-3 prostate, 97%. The growth in the assay on SK-MEL-5 melanoma is 95.6%; in the assay on UACC-62 melanoma, 99.3%; in the assay with LOX IMVI melanoma, 89%; with SK-MEL-28 melanoma it was 102%.

In the case of `CCOC(=O)c1c(NC(=O)CSc2n[nH]c3nc4ccccc4n23)sc(CC)c1C`, the growth in the assay on HCT-15 colon was 97.9%; with HT29 colon, 109%; in the assay on SNB-75 CNS, 95.3%; in the assay with SNB-19 CNS, 103%; with U251 CNS, 97.6%; in the assay with PC-3 prostate, 61.5%. The growth was 98% with SK-MEL-5 melanoma, 77.9% in the assay on UACC-62 melanoma, 99% with LOX IMVI melanoma and 113% with SK-MEL-28 melanoma.

For `Oc1c(CN2CCCC2)cc(COCc2ccccc2)c2cccnc12`, the growth is 11.3% in the assay with HCT-15 colon; 74.4% in the assay with HT29 colon; 44.9% in the assay with SNB-75 CNS; 25.5% in the assay with SNB-19 CNS; 1.08% (active) with U251 CNS; 24.9% in the assay on PC-3 prostate. In addition, the growth in the assay with SK-MEL-5 melanoma is -11.1% (active); with UACC-62 melanoma, -19.9% (active); with LOX IMVI melanoma, 2.6% (active); in the assay with SK-MEL-28 melanoma, 31%.

With `O=C(/C=C/c1ccc(Br)cc1)c1ccc(-n2cc(CN3CCN(c4cc5c(cc4F)c(=O)c(C(=O)O)cn5C4CC4)CC3)nn2)cc1`, the growth was 95% in the assay on HCT-15 colon; 91.7% with HT29 colon; 93.6% with SNB-75 CNS; 86.9% with SNB-19 CNS; 71.2% with U251 CNS; 82% in the assay on PC-3 prostate. The growth in the assay on SK-MEL-5 melanoma was 91.1%; with UACC-62 melanoma it was 83%; in the assay with LOX IMVI melanoma, 50.4%; with SK-MEL-28 melanoma, 107%.
